HEK293 tox: cytotoxic in the GLP-1 receptor inverse agonist counter-screen | Potency, µM (top dose mostly 38.3 µM), actives largely listed as inhibitors | HEK293 cAMP-luciferase reporter cells, luminescence, 24 h | hit rate 0.13% among 410,000;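 also: loss of luciferase light is scored as toxicity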
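MLSMR compounds, 24 hr on cells at 37 deg C/5% CO2; luminescence after luciferase reagent (12 min RT). Inhibition counted as the undesired cytotoxic outcome.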
GLP-1R inv ag: GLP-1 receptor (human) inverse agonism; HEK293 GLP-1R CRE-luciferase, luminescence, 24 h; GLP-1R form is constitutively active; Potency, µM (series often up to 38.3 µM), hits mostly inhibitors; hit rate 1.6% among 410,000; P43220; also: nearly all actives have a fitted effect of over 55% in size
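Inverse agonists were sought by their lowering of basal cAMP reporter luciferase output in HEK293 cells stably carrying constitutively active human GLP-1R, after 24 h compound treatment.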
ClpP mod: qHTS Assay for Activators of ClpP; ATP-dependent Clp protease proteolytic subunit (Bacillus subtilis (strain 168)), P80244; purified B. subtilis ClpP, FRET peptide cleavage, 20 min; Potency, µM (doses to about 57.5 µM); hit rate 1.9% among 340,000; active = well fitted falling curve with a large enough effect; inconclusive = small, poorly fitted or top-dose-only effect; inactive = no such curve, though single readings can be large or run the other way; also: the source files actives as falling curves though it sought activators and does not explain the sign; nearly all actives have a fitted effect of over 65% in size
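Purified B. subtilis ClpP, 10 microg/mL final in Tris/HCl pH8 with KCl, BSA, glycerol and Tween-20, cleaved an Abz/nitrotyrosine-quenched decapeptide. Fluorescence (ex 320, em 430) was read at 0 and 20 min at room temperature. Delta was normalized to 5.8 microM ADEP and DMSO/no-enzyme controls.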
DRD3 agonist: D3 dopamine receptor (human) agonism. hit rate 0.58% among 410,000. AID 652048. D3R DiscoveRx beta-arrestin cells, luminescence, 90 min. max activation, %. P35462; in the data active = max activation above about 30%
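Agonist-mode cell screen: cells plated at 1500/well and incubated overnight at 37 °C, then exposed to library compounds for 90 min at 37 °C. Detection reagent was added for 30–60 min at room temperature, and luminescence was read.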
D3 antag: blocks the human D3 dopamine receptor; D3R cells, DiscoveRx beta-arrestin luminescence, antagonist mode; hits give low values; max response, negative = inhibition, %; hit rate 2.5% among 360,000; AID 652054; in the data active = max response below about -50%; inconclusive = no clear call, values can overlap the other calls
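Cells plated overnight at 1500 cells/well, then exposed to library compounds with dopamine controls for 90 minutes at 37 degrees C. DiscoveRx reagent added for 30–60 minutes at room temperature; luminescence read, quantitative HTS format.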
GLP-1R agonist: GLP-1 receptor (human) agonism. P43220. HEK293 GLP-1R CRE-luciferase, luminescence, 4-6 h; cells express a hypersensitive GLP-1R form. Potency, µM (doses to about 45.6 µM), usual class: activators. hit rate 0.007% among 380,000. AID 624172
Numbers stand for hits; i = inactive; ? = inconclusive; nt = no result shown; [ ] = another dose, or the depositor's remark. Shown are actives, neighbours in structure and some others; about 5.7% of the full set was active somewhere. Unless noted, calls follow the shape of the dose curve; as a rule, active = well fitted curve in the direction sought with a large enough effect; inconclusive = small, poorly fitted or top-dose-only effect, or another doubt; inactive = no such curve, though single readings can be large; an effect the other way counts as inactive or inconclusive.

SMILES	HEK293 tox	GLP-1R inv ag	ClpP mod	DRD3 agonist	D3 antag	GLP-1R agonist
CC1CCC(NC(=O)c2ccc3c(c2)N(Cc2ccccc2)C(=O)c2ccccc2S3=O)CC1 (stereo not given)	i	?	?	i	nt	i
CC(C)C[C@@H](CO)N(Cc1ccccc1)S(=O)(=O)N(Cc1ccccc1)[C@H](CO)CC(C)C	?	?	i	48	i	i
COc1ccc2c(c1)C(=O)C1(CC2)OC1c1cccnc1 (stereo not given)	i	i	i	i	i	i
COc1ccc(NC(=O)N[C@H]2CC[C@@H](CC(=O)NC3CCC3)O[C@@H]2CO)cc1	i	i	i	i	i	nt
CCCCC(=O)OC1CCC2C3CCc4cc(O)ccc4C3CC[C@]12C (stereo not given in full)	nt	nt	nt	nt	nt	i
CSc1ccc(CNC(=O)C2CCC(=O)N(Cc3cccc(F)c3)C2)cc1 (stereo not given)	i	?	i	i	i	i
COc1ccc(CNCCC(c2ccccc2)c2ccc3c(c2)OCO3)cc1 (stereo not given)	?	?	i	i	-74	i
COc1ccc2[nH]c(CCc3nc4c(OC)c(OC)ccc4[nH]3)nc2c1OC	nt	nt	i	nt	nt	nt
COc1ccc(C(=O)NCCSCc2ccc(Cl)cc2)cc1OC	i	i	i	i	i	i
Cc1ccc(NC(=O)CN2CCN(C(=O)C3CC3)CC2)c(F)c1	i	i	i	i	i	i
CCOC(=O)CNC(=O)CSc1nc2ncc(Br)cc2[nH]1	i	i	15.8µM	i	i	i
COc1ccc(CC(=O)NNC(=S)Nc2ccccc2)cc1Cl	i[0.307 µM]	i[0.307 µM]	i	i	i	i
O=C(COc1ccccc1F)NC1CCN(Cc2ccccc2)CC1	i	i	i	i	-64.6	i
CCc1ccc(S(=O)(=O)NCc2cccs2)cc1	i	?	i	i	-64.7	i
O=C(NCCc1csc(-c2cccc(F)c2)n1)c1ccccc1C(F)(F)F	i	?	i	i	nt	nt
S=C(NCCc1ccccc1)NCC(c1ccco1)N1CCCCC1 (stereo not given)	i	7.08µM	nt	i	i	i
Cc1ccc(C(=O)NCC(c2ccc3c(c2)OCO3)N2CCN(C)CC2)cc1C (stereo not given)	i	i	i	i	nt	nt
COc1ccc(/C=C\c2onc(C)c2S(=O)(=O)N2CCC(C(=O)Nc3ccccc3OC)CC2)cc1	i	i	i	i	nt	nt
Cc1cc(C)c(Cn2cnc(-c3ccc([N+](=O)[O-])cc3)c2)c(C)c1	i	i	i	i	i	i
Cn1c2c(c(=O)n3ncnc13)CCCC2	i	i	22µM	i	i	i
OCC1(Cc2ccc(Cl)cc2)CCN(Cc2ccc(F)c(F)c2)CC1	i	7.94µM	i	i	?	i
CCC1C/C(=C\c2cccnc2)C(=O)/C(=C/c2cccnc2)C1 (stereo not given)	?	3.5µM	i	i	?	i
CCC1Oc2ccc(C)cc2N(CC(=O)NCCCN2CCN(Cc3ccccc3)CC2)C1=O (stereo not given)	?	?	i	i	-75	i
CC(=O)N(C1=C(Cl)C(=O)c2ccccc2C1=O)C1CCCCC1	i	?	i	i	-85.0	i
Cc1c(S(=O)(=O)N(C)C2CCCCC2)c(=O)n(C)c(=O)n1C	i	i	12.6µM	i	i	i
SMILES	HEK293 tox	GLP-1R inv ag	ClpP mod	DRD3 agonist	D3 antag	GLP-1R agonist
CCN1CCN(c2oc(-c3ccc(OC)cc3)nc2C#N)CC1	i	i	3.2µM	i	i	i
COc1ccc(C2=CC(c3cccc(C)c3)n3nnnc3N2)cc1 (stereo not given)	i	i	31.6µM	i	nt	nt
O=C1c2ccccc2C(=O)c2c1oc(C(F)(F)F)c2C(=O)c1ccccc1	i	i	i	i	-70	i
COc1ccc(NC(=O)C(=O)NCCN2CCN(C(=O)c3ccco3)CC2)cc1	i	i	nt	56	i	i
COc1cc2c(cc1OC)-c1cc(N3CCCc4ccccc43)nc(=O)n1CC2	i	i	i	i	i	?
COc1ccc(-c2ccc(-c3noc(C)n3)c(OC)n2)cc1	i	i	14µM	i	i	i

Screening data as filed in PubChem.
